Shown are actives, neighbours in structure and some others; about 3.8% of the full set was active somewhere.
HepG2 tox = qHTS for Inhibitors of TGF-b: Cytotox Counterscreen; HepG2 CAGA-GFP viability, ATP luminescence, 18 h; Potency, µM (top dose mostly 46.1 µM), without a hit: at the highest dose activity change, negative = cytotoxicity, usual class: cytotoxic; hit rate 0.76% among 410,000
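HepG2 CAGA-GFP cells (1000/well, DMEM with 1% FBS) received compound, then TGF-beta at 500 pg/mL final, and were incubated 18 hours at 37 degrees C. Viability was read by CellTiter-Glo luminescence. Media-only wells were set as complete cell-killing and DMSO as no toxicity.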
TGFb SMAD3 inh = qHTS for Inhibitors of TGF-b | HepG2 CAGA-GFP TGF-b/SMAD3 reporter, GFP fluorescence, 18 h; TGF-beta stimulated, 500 pg/mL final | Potency, µM (highest dose often 46.1 µM), without a hit: top-dose activity, negative = inhibition, most hits filed as inhibitors | hit rate 1.2% among 410,000; note: % is set by controls: 0 for no effect and ±100 for the full control effect; nearly all actives have a fitted effect of over 65% in size
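Inhibition was scored as loss of TGF-beta-induced (500 pg/mL final, 18 hours, 37 degrees C) GFP in HEPG2 cells carrying a CAGA-GFP reporter, in DMEM with 1% FBS. Well GFP was summed per cell; Activity was normalised to unstimulated and stimulated DMSO wells, then concentration-response fitting.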
HT1080 IDH1KD tx = qHTS for induction of synthetic lethality in tumor cells producing 2HG: qHTS for the HT-1080-IDH1KD cell line; Potency, µM (top dose mostly 46.1 µM), inactives show at the top dose activity, negative = toxicity, actives largely listed as cytotoxic; HT-1080 IDH1 knockdown viability, ATP luminescence, 48 h; hit rate 2% among 360,000; AID 686971, 2013;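 note: 0% = DMSO wells and -100% = cell-free medium wells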
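Assay cells: HT-1080 with IDH1 knockdown, 750 per well, RPMI/5% FBS. Exposure: 48 h at 37 °C following 2 h pre-incubation. Read: CellTiter-Glo luminescence; fitted concentration-response, curve class assigned.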
S2 tox = Viability Counterscreen for Primary qHTS for Inhibitors of ATXN expression; S2 cells (HEK-293 line with an ATXN2-luciferase reporter) viability, CellTiter-Fluor protease fluorescence, 24 h; hit rate 0.49% among 400,000; Potency, µM (doses to about 56.7 µM), hits mostly cytotoxic; note: nearly all actives have a fitted effect of over 40% in size
ATXN2 expr inh = Primary qHTS for Inhibitors of ATXN expression; hit rate 0.72% among 360,000; HEK-293 ATXN2-luciferase reporter, luminescence, 24 h; Potency, µM (doses to about 57 µM), for inactives: top-dose activity change, negative = inhibition, most hits filed as inhibitors; note: % is set by controls: 0 for no effect and ±100 for the full control effect; nearly all actives have a fitted effect of over 55% in size
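qHTS (up to 57 uM final) was run with 24 h compound exposure of reporter cells at 37 °C. Each well was multiplexed: SteadyGlo luminescence measured ATXN2-luciferase expression after a fluorogenic Gly-Phe-AFC viability readout (25 uM final).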
HT1080NT lethal = qHTS for induction of synthetic lethality in tumor cells producing 2HG: qHTS for the HT-1080-NT fibrosarcoma cell line | HT-1080-NT fibrosarcoma viability, CellTiter-Glo ATP luminescence, 48 h | Potency, µM (highest dose often 46.1 µM), for inactives: at the top dose activity, negative = less viability, actives largely listed as cytotoxic | hit rate 1.6% among 360,000;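 note: NT is the 2HG producing partner of a matched IDH1 knockdown line; 0% = DMSO-treated cells and -100% = media-only wells without cells; nearly all actives have a fitted effect of over 55% in size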
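A 48-hour cytotoxicity screen used HT-1080-NT cells plated 2 hours before compound delivery. ATP-based CellTiter-Glo luminescence measured viability, normalized to DMSO and no-cell controls.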
* hit, by the source's call; i = inactive; ? = inconclusive; . = no result shown; [ ] = dose if it differs, or a comment. Calls come from the whole dose curve; as a rule, active = well fitted curve in the direction sought with a large enough effect; inconclusive = small, poorly fitted or top-dose-only effect, or another doubt; inactive = no such curve, though single readings can be large; an effect the other way counts as inactive or inconclusive. Potency is the fitted concentration of half-maximal effect.

SMILES | HepG2 tox | TGFb SMAD3 inh | HT1080 IDH1KD tx | S2 tox | ATXN2 expr inh | HT1080NT lethal
COc1cc(=O)n2c(c1C(=O)NCc1ccco1)CCN(Cc1cc3ccccc3[nH]1)CC2 | . | . | . | i | . | .
COc1ccc(CN2CSC(=S)N(Cc3ccc(OC)cc3)C2)cc1 | 13µM* | ? | 0% | ? | . | -3%
Cc1ccc(NC(=O)CC2Nc3ccccc3NC2=O)cc1Cl (stereo not given) | -47% | ? | 21µM* | i | -36% | 21µM*
O=C(N/N=C/c1ccc([N+](=O)[O-])s1)c1ccccc1Br | 10µM* | 11µM* | 16µM* | ? | ? | ?
CN(C)C(=O)c1ccc(S(=O)(=O)c2ccc(NC(=O)[C@@](C)(O)C(F)(F)F)c(Cl)c2)cc1 | . | . | . | . | -18% | .
S=c1nc(-c2ccccc2Br)[nH][nH]1 | -11% | 5% | 10µM* | i | -3% | 7.1µM*
O=c1c2cc(NC(=S)NC3CCN(Cc4ccccc4)CC3)ccc2nc2n1CCCCC2 | -27% | ? | 18µM* | i | 4% | ?
C[n+]1c(-c2ccccc2)cc2c(=Cc3ccc([N+](=O)[O-])cc3)c3ccccc3n21 | -27% | ? | ? | ? | ? | ?
CCOC(=O)c1ccc2ncc(C(=O)OCC)c(Nc3ccc(N4CCOCC4)cc3)c2c1 | -32% | ? | ? | ? | 22µM* | ?
COC(=O)C1=CN(Cc2cccs2)C=C(C(=O)OC)C1c1ccc(OC)cc1OC | 13% | 18% | -8% | . | -10%[11.3 µM] | -10%
CC(C)(C)NNC(=S)Nc1cccc(F)c1 | -56% | ? | 5.8µM* | ? | -2% | 2.9µM*
CC(=O)NC1=NN(C(C)=O)C(C)(c2ccco2)S1 (stereo not given) | 2% | 5% | 23µM* | i | -1% | ?
COc1ccc(S(=O)(=O)NCc2ccccn2)cc1NC(=O)c1ccccc1 | -3% | -4% | 13µM* | ? | -14% | 8.2µM*
COc1cccc(-c2nn(-c3ccc(C)cc3)cc2C(=O)N2CCc3cc(OC)c(OC)cc3C2)c1 | -3% | -3% | 21µM* | ? | -8% | ?
NC1=NC[C@H](Cc2ccccc2)N1CCCCC1CCCCC1 | -105% | ? | -6% | ? | 25µM* | -7%
C=CCN1c2ccccc2[C@]23C[C@@H](C(=O)OC)N(C(=O)c4ccc(Br)cc4)C2=NC(C(=O)OC)=C(C(=O)OC)[C@H]13 | -29% | 20µM* | ? | ? | ? | 18µM*
O=C(NNC(=S)Nc1ccccc1)c1cc(Br)ccc1Cl | -16% | 14µM* | -2% | i | 7% | -3%
O=C(CCN1Cc2ccccc2C1)c1ccc2c(c1)OCCO2 | 10µM* | 13µM* | 11µM* | . | ? | ?
N#CC1=C(N)C(C#N)(C#N)C(c2ccc[nH]2)C2CCCC=C12 (stereo not given) | -23% | -9% | ? | i | -16% | -24%
Cc1ccc(-c2n[nH]c(=O)c3ccccc23)cc1S(=O)(=O)Nc1ccccc1 | 7% | 0% | 21µM* | ? | -5% | 26µM*
CCOc1ccc(N(CC)C(=O)c2cc3c(s2)-c2ccccc2OC3)cc1 | -32% | ? | . | i | ? | .
C[N+]1(CC(=O)c2ccccc2)CCc2ccccc2C1 (stereo not given) | 8% | 10% | . | . | . | .
O=C(NCc1ccccc1Cl)c1ccc2c(c1)N(Cc1ccccc1)C(=O)c1ccccc1S2 | -20% | 1% | . | . | . | .
Nc1nc(=O)n(C2CC(O)C(CO)O2)cc1F (stereo not given) | 3% | 1% | 5.2µM* | ? | ? | -20%
O=C(NN=Cc1c(O)ccc2ccccc12)c1ccc2c(c1)OCO2 | -81% | ? | 5.2µM* | i | 3.2µM* | 5.8µM*
SMILES | HepG2 tox | TGFb SMAD3 inh | HT1080 IDH1KD tx | S2 tox | ATXN2 expr inh | HT1080NT lethal
C[C@@H](Oc1ccc2[nH]nc(C=Cc3cnn(CCO)c3)c2c1)c1c(Cl)cncc1Cl | . | . | . | . | 22µM* | .
CC(C)C[C@H](NC(=O)c1[nH]cnc1C(=O)N[C@H](C)c1ccccc1)C(=O)OC(C)(C)C | 16µM* | ? | ? | . | ? | ?
CC(C)(C)c1ccc(OCc2nc3ccccc3n2CCOc2ccccc2)cc1 | -36% | -13% | . | ? | -7% | .
CCn1c(C(=O)N(C2CC2)C2CC2)cc2c3c(ncn3C)c(Nc3cc(C)n(C)n3)nc21 | . | . | . | . | -1% | .
O=C(Nc1cccnc1)c1ccccc1Oc1ccccc1 | -21% | 6% | -2% | i | 2% | 3%
O=C(Nc1ccc(N2CCCC2)cc1)c1ccc(Br)o1 | 0% | -1% | 12% | i | 48% | 6%
Cc1ccc2nc3sc(C(=O)N4CCOCC4)c(N)c3cc2c1 | -19% | -14% | 11% | i | 2.5µM* | 22%
CCCCNc1nc(N)nc(-c2cc(Cl)ccc2O)n1 | -55% | ? | 0% | i | 91% | -11%
O=C(CSc1nc2ccccc2[nH]1)Nc1nc(-c2cccc(Br)c2)cs1 | -22% | -5% | 12% | i | 4% | 10%
CC1(C)CC(=O)C2=C(C1)NC1=C(C(=O)c3ccccc31)C2c1ccc(Cl)cc1 (stereo not given) | -45% | ? | 18µM* | ? | 0% | -14%
COc1ccc(N(Cc2cccs2)C(=O)COc2cccc(C)c2C)cc1 | -16% | ? | . | . | . | .
COc1cc(C(=O)NS(=O)(=O)c2ccccc2C)ccc1Cc1cn(C)c2ccc(NC(=O)OC3CCCC3)cc12 | . | . | . | i | 39µM* | .
CN(C)c1ccc(/C=C2\c3ccccc3-c3ccc(N(C)C)cc32)cc1 | 4% | 6% | . | . | . | .
